Where a name gives a salt, the structure may show the parent alone.
system: Staphylococcus aureus MW2 (mecA+); assay: normalized DsRed fluorescence (growth of mecA+ strain) (fraction of control range); higher = more growth of mecA+ strain; details: compound concentration: 150 uM; cefoxitin: subinhibitory; fluorescent label: DsRed
Summary of the method: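 Compound at 150 μM (1.5% DMSO) in 1536-well plates received 5 µL/well of pre-induced S. aureus MW2 cells mixed 1:1, gene-carrying with DsRed and gene-deleted with GFP, in LB with a daily-set subinhibitory antibiotic dose, single replicate. After 20 h unshaken at 37 °C, 90% humidity, DsRed (540/590) and GFP (485/520) were measured and scaled per plate between single-strain control medians. Plates with high untreated ratios and rows with DsRed/GFP >10 were excluded.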

SMILES	normalized DsRed fluorescence
C#C[C@]1(OC(C)=O)CC[C@H]2[C@@H]3CCC4=C[C@@H](OC(C)=O)CC[C@@H]4[C@H]3CC[C@@]21C	0.568
COc1cc2/c(=N/c3ccc(Br)cc3F)nc[nH]c2cc1OCC1CCN(C)CC1 [Vandetanib (Zactima)]	1.19
CCCc1nc(C(C)(C)O)c(C(=O)OCc2oc(=O)oc2C)n1Cc1ccc(-c2ccccc2-c2nnn[nH]2)cc1	0.605
CCCCC(=O)N(Cc1ccc(-c2ccccc2-c2nnn[nH]2)cc1)[C@H](C(=O)O)C(C)C	0.898
CCOC(=O)[C@H](CCc1ccccc1)N[C@@H](C)C(=O)N1[C@H](C(=O)O)C[C@@H]2CCC[C@@H]21	0.71
CCOc1ccc(NC(C)=O)cc1	0.668
CC(C(=O)O)c1ccc(N2Cc3ccccc3C2=O)cc1 (centres undefined)	0.501
CC(=O)CC(c1ccccc1)c1c(O)c2ccccc2oc1=O (centres undefined)	0.285
CCCSc1nc(N[C@@H]2C[C@H]2c2ccc(F)c(F)c2)c2nnn([C@@H]3C[C@H](OCCO)[C@@H](O)[C@H]3O)c2n1 [Ticagrelor]	-0.0335
NC[C@@H]1O[C@H](O[C@H]2[C@@H](O)[C@H](O[C@@H]3[C@@H](O)[C@H](N)C[C@H](N)[C@H]3O[C@H]3O[C@H](CO)[C@@H](O)[C@H](O)[C@H]3N)O[C@@H]2CO)[C@H](N)[C@@H](O)[C@@H]1O	0.794
CCc1cccc2c3c([nH]c12)C(CC)(CC(=O)O)OCC3 (centres undefined)	0.562
COc1cc2c(Oc3ccc4[nH]c(C)cc4c3F)ncnc2cc1OCCCN1CCCC1 [Cediranib (AZD2171)]	1.4
C[C@H](NCc1ccc(OCc2cccc(F)c2)cc1)C(N)=O	0.675
CCCCc1nc(Cl)c(CO)n1Cc1ccc(-c2ccccc2-c2nnn[nH]2)cc1	0.864
N=C(N)NC(=N)NCCc1ccccc1	0.624
CN(C)CCN(Cc1cccs1)c1ccccn1	0.778
CC(C)N1CCN(c2ccc(OCC3COC(Cn4cncn4)(c4ccc(Cl)cc4Cl)O3)cc2)CC1 (centres undefined)	0.734
CCC(=O)OCC(=O)[C@@]1(OC(=O)CC)[C@@H](C)C[C@H]2[C@@H]3CCC4=CC(=O)C=C[C@]4(C)[C@@]3(Cl)[C@@H](O)C[C@@]21C	0.958
Cc1ccccc1C(OCCN(C)C)c1ccccc1 (centres undefined)	1.23
CC1=C(/C=C/C(C)=C/C=C/C(C)=C/CO)C(C)(C)CCC1	0.677

SMILES	normalized DsRed fluorescence
O=C(CCCN1CCC(O)(c2ccc(Br)cc2)CC1)c1ccc(F)cc1	1.21
CC(O)C(=O)O.N (centres undefined)	0.837
CN(C/C=C/C#CC(C)(C)C)Cc1cccc2ccccc12 [Terbinafine hydrochloride (Lamisil)]	0.483
CNC(=O)CN(CCN(CCN(CC(=O)O)CC(=O)NC)CC(=O)O)CC(=O)O.O.[Gd] [Gadodiamide (Omniscan)]	0.566
Clc1ccc(C(c2ccccc2Cl)C(Cl)Cl)cc1 (centres undefined)	0.731
CCN[C@H]1C[C@H](C)S(=O)(=O)c2sc(S(N)(=O)=O)cc21 [Dorzolamide HCL]	0.697
CCC(=O)O[C@@H](O[P@](=O)(CCCCc1ccccc1)CC(=O)N1C[C@H](C2CCCCC2)C[C@H]1C(=O)O)C(C)C [Fosinopril sodium (Monopril)]	0.378
CCCNS(=O)(=O)Nc1ncnc(OCCOc2ncc(Br)cn2)c1-c1ccc(Br)cc1 [Macitentan]	0.379
CC(=O)O[C@H]1C(=O)[C@@]2(C)[C@H]([C@H](OC(=O)c3ccccc3)[C@]3(O)C[C@H](OC(=O)[C@H](O)[C@@H](NC(=O)c4ccccc4)c4ccccc4)C(C)=C1C3(C)C)[C@]1(OC(C)=O)CO[C@@H]1C[C@@H]2O [Paclitaxel (Taxol)]	0.669
CC#CCn1c(N2CCC[C@@H](N)C2)nc2c1c(=O)n(Cc1nc(C)c3ccccc3n1)c(=O)n2C	0.667
CCN(CC)CCNC(=O)c1ccc(N)cc1	0.696
CCS(=O)(=O)CCn1c([N+](=O)[O-])cnc1C	1.08
CCCN(CCC)C(=O)C(CCC(=O)O)NC(=O)c1ccccc1 (centres undefined)	0.55
CN(C)[C@@H](CCOc1cccc2ccccc12)c1ccccc1 [Dapoxetine hydrochloride (Priligy)]	1.15
NS(=O)(=O)Cc1noc2ccccc12 [Zonisamide]	0.893
Nc1ccc(S(=O)(=O)Nc2ncccn2)cc1	0.718
Cc1ccc(S(=O)(=O)NC(=O)NN2CCCCCC2)cc1	0.655
O=P(O)(O)C(O)(Cn1ccnc1)P(=O)(O)O [Zoledronic Acid (Zoledronate)]	0.685
CCOC(=O)OC(C)OC(=O)[C@@H]1N2C(=O)[C@@H](NC(=O)[C@H](N)c3ccccc3)[C@H]2SC1(C)C (some centres undefined)	0.591

From the supplement of paper PMC7695840
